Screening results (PubChem BioAssay)
CF NFkB block: inhibitors of PAF-induced NF-kB signaling, primary screen, cell-based, GFP fluorescence, uHTS; KKLEB NF-kB-GFP reporter, GFP fluorescence overnight; inhibition, % at 5 µM; 0.86% of 360,000 active; AID 588850, 2011;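 active = at least 50% inhibition at 5 µM, scaled per plate between neutral and stimulator controls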;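 note: PAF is a Pseudomonas aeruginosa culture filtrate used as stimulus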
iPSC survival up: enhancers of single-cell hiPSC survival, primary screen, ATPlite luminescence | 0.044% of 360,000 active | survival enhancement, % at 20 µM | 100% = ROCK inhibitor wells, 0% = DMSO; in the data active = survival enhancement above about 18%;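 note: cells exposed to compounds for 16 hours before the ATP read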
PPC-1+TRAIL kill: compounds killing PPC-1 cancer cells with TRAIL present, primary screen, TRAIL potentiator project, ATPLite luminescence, uHTS. cell killing (% activity), % at 4 µM or 5 µM. PPC-1 cells + TRAIL, ATPLite viability luminescence. 0.41% of 220,000 active;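 active = cell killing above 50% in the first pass at 4 µM, then a duplicate retest at 5 µM averaging 50% or more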
KKLEB tox: cytotoxicity in KKLEB CF airway cells, primary screen, cytotoxicity control for CF NF-kB inhibitor project, cell-based, uHTS, fluorescence assay plates; activity change (cytotoxicity), % at 5 µM; 0.36% of 360,000 active; AID 602141, 2011; KKLEB CF airway cells viability, ATPlite luminescence, overnight; hits give low values; cells stimulated with P. aeruginosa culture filtrate;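 active = corrected activity change at or below -50% at 5 µM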
HIF-2a inh: HIF-2a reporter inhibitors, primary screen, luminescence, 786-0 RCC cells. 786-0 RCC cells HIF-2a reporter, luciferase luminescence, overnight. inhibition, % at 18.8 µM. 0.72% of 360,000 active;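 active = inhibition of the luminescence signal of 40% or more relative to plate controls, in a single-dose primary screen at 18.75 µM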
TRAIL sens C8: viability loss with TRAIL in NB7+C8 cells, primary screen, TRAIL sensitizer project, cell-based, ATPlite luminescence | AID 624354, 2012 | inhibition (viability loss, TRAIL sensitization), % at 10 µM | 1% of 360,000 active;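 active = compounds causing at least 50% loss of cell viability in the single-dose screen, relative to plate controls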
CF NFkB conf: inhibitors of PAF-induced NF-kB signaling, retest, confirmation, cell-based, GFP fluorescence, single concentration | shares compounds with CF NFkB block | KKLEB CF airway cells, overnight | inhibition, % at 5 µM | 64% of 1,300 active; in the data active = inhibition above about 40%;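 note: stimulus PAF is a Pseudomonas aeruginosa filtrate and not platelet activating factor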
Mdm2-MdmX confirm: retested Mdm2-MdmX interaction blockers, confirmation, cell-based, luminescence, single concentration, set 2; shares compounds with HIF-2a inh; SaOS-2 split-luciferase Mdm2/MdmX complementation; inhibition, % at 8 µM; 99% of 740 active; AID 504601, 2011;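 active = mean inhibition of the luminescence signal across two replicates at or above 26 percent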
Target sequence (O15151 whole entry, looked up): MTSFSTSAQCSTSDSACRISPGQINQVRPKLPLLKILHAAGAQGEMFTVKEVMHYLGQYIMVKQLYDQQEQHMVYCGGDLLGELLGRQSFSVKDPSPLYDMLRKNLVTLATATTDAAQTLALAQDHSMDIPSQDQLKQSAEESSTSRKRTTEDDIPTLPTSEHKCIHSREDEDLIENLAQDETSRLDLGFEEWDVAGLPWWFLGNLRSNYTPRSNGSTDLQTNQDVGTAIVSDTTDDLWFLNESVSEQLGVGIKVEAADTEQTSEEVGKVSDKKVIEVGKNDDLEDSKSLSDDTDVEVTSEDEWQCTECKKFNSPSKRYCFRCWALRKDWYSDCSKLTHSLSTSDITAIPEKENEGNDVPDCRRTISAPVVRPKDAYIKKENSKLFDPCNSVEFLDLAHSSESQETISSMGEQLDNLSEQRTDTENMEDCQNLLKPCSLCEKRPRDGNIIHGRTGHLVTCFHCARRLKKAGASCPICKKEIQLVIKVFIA
Target sequence (Q00987 whole entry, looked up): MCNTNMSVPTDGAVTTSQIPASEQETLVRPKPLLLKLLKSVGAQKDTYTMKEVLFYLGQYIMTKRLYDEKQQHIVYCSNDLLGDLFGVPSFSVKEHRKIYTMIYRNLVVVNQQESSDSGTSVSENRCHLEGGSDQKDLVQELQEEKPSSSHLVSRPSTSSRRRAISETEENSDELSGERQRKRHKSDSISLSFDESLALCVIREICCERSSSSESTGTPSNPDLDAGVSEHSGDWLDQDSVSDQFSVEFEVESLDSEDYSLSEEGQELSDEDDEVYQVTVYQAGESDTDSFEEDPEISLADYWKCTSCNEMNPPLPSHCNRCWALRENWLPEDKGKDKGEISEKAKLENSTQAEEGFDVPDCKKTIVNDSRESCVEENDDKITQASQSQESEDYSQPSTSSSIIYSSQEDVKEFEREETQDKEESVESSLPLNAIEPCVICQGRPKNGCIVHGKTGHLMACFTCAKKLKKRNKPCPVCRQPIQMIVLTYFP
HIF-2a conf: HIF-2a reporter inhibitor retest, confirmation, luminescence, 786-0 RCC cells | HIF-2a luciferase reporter luminescence, overnight | shares compounds with HIF-2a inh | 56% of 1,800 active | inhibition, % at 18.8 µM;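 active = mean inhibition across four replicates of at least 40 percent at the single tested concentration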
HIF-1a counter: HIF-1a luciferase reporter signal reduction – MiaPaCa-2 cells, single concentration, counter-screen for HIF-2a inhibitor project, confirmation; MiaPaCa-2 HIF-1a luciferase reporter, desferoxamine, overnight; 72% of 1,800 active; AID 651589, 2012; inhibition, % at 18.8 µM; shares compounds with HIF-2a inh;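 active = mean inhibition of the reporter signal across four replicates at the single tested dose of 50% or more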
Of the large screens only hits and unclear results are named; the others gave an inactive call (follow-up assays come after a bar, where shown). This is a sample that favours compounds with a hit; in the whole collection about 2.2% have one here.

CCC(C)(C)NC(=O)CN(Cc1ccccc1)C(=O)CCC(=O)Nc1nccs1	none (no result: PPC-1+TRAIL kill)
N#Cc1ncc(Cc2ccccc2)nc1C#N	none (no result: PPC-1+TRAIL kill)
COC(=O)c1ccc(/C=N/Nc2nc(C)c(C)s2)cc1	none
COc1ccc(Cl)cc1N(CC(=O)NCCSc1ccccn1)S(=O)(=O)c1ccccc1	none (no result: PPC-1+TRAIL kill)
Cc1ccc(Cc2cnc(NC(=O)/C(C#N)=C/c3ccc(-c4ccccc4[N+](=O)[O-])o3)s2)cc1	CF NFkB block 52 | CF NFkB conf inactive
Cc1ccc(OCC(=O)Nc2cccc(S(=O)(=O)N3CCCCCC3)c2)cc1C	none (no result: PPC-1+TRAIL kill)
C=C1CC[C@@H]2[C@](C)(CO)[C@H](O)CC[C@@]2(C)[C@@H]1C/C=C1/C(=O)OCC1O (some centres not stated)	CF NFkB block 53.9 (no result: PPC-1+TRAIL kill) | CF NFkB conf inactive
c1ccc(-c2ccc(OCCCn3cncn3)cc2)cc1	none
CC(=O)c1ccccc1NC(=O)CN1C(=O)NC2(CCCCCCC2)C1=O	none (no result: PPC-1+TRAIL kill)
COc1ccc(-c2cc(=O)oc3cc(OC(=O)C4CCCCC4)c(Cl)cc23)cc1	CF NFkB block 88.0 | CF NFkB conf 92.9 | Mdm2-MdmX confirm 91.2
Oc1ccc(C[C@H]2CNC(=S)N2CC2CCCN2C[C@H](Cc2ccccc2)N2C[C@H](Cc3ccc(O)cc3)N(CC3CCCCCC3)C2=S)cc1 (some centres not stated)	CF NFkB block 58 (no result: PPC-1+TRAIL kill) | CF NFkB conf 42
O=C(NCCN1CCN(c2ccccc2)CC1)c1cccc(Br)c1	CF NFkB block 52.3 | CF NFkB conf 52.9
C/C(=N\Nc1cc(N2CCOCC2)ncn1)c1cccc([N+](=O)[O-])c1	CF NFkB block 56.1 (no result: PPC-1+TRAIL kill) | CF NFkB conf 64.0
COc1ccc(OC)c(/C=C/C(=O)N2C(=O)c3cccc(N)c3C2=O)c1	CF NFkB block 60 | CF NFkB conf inactive
Cc1[nH]c2ccccc2c(=O)c1C(=O)/C=C/c1ccccc1	CF NFkB block 60.5, HIF-2a inh 90.3 | CF NFkB conf 46.2 | Mdm2-MdmX confirm 102.7 | HIF-2a conf 85.3 | HIF-1a counter 105.4
COc1ccc(N=Cc2cc3c(cc2O)OC(N)=C(C#N)C3c2ccccc2)cc1 (configuration not stated)	CF NFkB block 56.3 | CF NFkB conf 84.8
COc1cccc(NC(=O)N2CCC(NC(=O)C3CCCCC3)CC2)c1	none (no result: PPC-1+TRAIL kill)
Cc1cccc(Nc2ncnc3ccc(Br)cc23)c1	CF NFkB block 58.5 | CF NFkB conf 71.8
Cc1nc(N2CCN(S(=O)(=O)c3ccccc3C#N)CC2)c2c(-c3ccccc3)csc2n1	none (no result: PPC-1+TRAIL kill)
COc1cc(NC(=O)c2cc3cccc(OC)c3o2)cc(C(=O)Nc2cccc(C(F)(F)F)c2)c1	CF NFkB block 61.7, TRAIL sens C8 51.2 | CF NFkB conf 69.8
O=C(COC(=O)CCN=C1NS(=O)(=O)c2ccccc21)NC1CCCCCCC1	none
COc1ccc(/C=C/C(=O)c2cc(F)ccc2OC(=O)c2ccccc2OC)cc1OC	CF NFkB block 71, HIF-2a inh 76 (no result: PPC-1+TRAIL kill) | CF NFkB conf 43
CCc1ccc(NC(=S)N2CCN(c3cccc(OC)c3)CC2)cc1	none
COc1cccc2c1C(=O)c1c(O)c3c(c(O)c1C2=O)C[C@@](O)(C(=O)CO)C[C@@H]3OC1CC(N)C(O)C(C)O1 (some centres not stated)	none (no result: PPC-1+TRAIL kill)
CC1(C)OC2CC3C4CC(F)C5=CC(=O)C=CC5(C)C4(F)C(O)CC3(C)C2(C(=O)CO)O1 (configuration not stated)	CF NFkB block 75 (no result: PPC-1+TRAIL kill) | CF NFkB conf inactive
